Data from PMC7862700, “An all-to-all approach to the identification of sequence-specific readers for epigenetic DNA modifications on cytosine”.

Assays:
Assay in all cases: DAPPL (digital affinity profiling via proximity ligation, sequencing); 10 mM Tris-HCl pH 7.5, 50 mM NaCl, 1 mM DTT, 4% glycerol, room temperature, 30 min; GST-TFs on glutathione beads, 16-mer random dsDNA library, 0.1% formaldehyde crosslink after washing; high values mean tight binding
Conditions in all cases: protein: recombinant; tags: N-terminal GST; dsDNA, one strand shown
FLI1 = target: T1, FLI1 (Homo sapiens, UniProt Q01543 1-452)
T1 sequence: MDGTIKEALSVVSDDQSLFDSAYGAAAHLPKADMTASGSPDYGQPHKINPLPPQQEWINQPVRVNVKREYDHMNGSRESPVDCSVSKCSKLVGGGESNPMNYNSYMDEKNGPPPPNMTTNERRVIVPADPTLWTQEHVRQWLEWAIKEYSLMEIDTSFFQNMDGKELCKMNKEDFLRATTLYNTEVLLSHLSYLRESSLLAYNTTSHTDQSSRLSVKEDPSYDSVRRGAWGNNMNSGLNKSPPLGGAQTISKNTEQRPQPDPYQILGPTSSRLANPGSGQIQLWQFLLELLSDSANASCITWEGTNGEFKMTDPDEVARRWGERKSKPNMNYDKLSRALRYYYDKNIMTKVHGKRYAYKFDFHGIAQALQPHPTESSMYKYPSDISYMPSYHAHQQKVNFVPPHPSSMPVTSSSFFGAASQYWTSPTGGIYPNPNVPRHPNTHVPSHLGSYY
How it was run: (§1)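 Binding signal is each hexamer's read frequency for a factor divided by its frequency in the tag-only sample. The factors were GST-fused human transcription factors from yeast, captured on glutathione beads, DNA-barcoded and pooled with that sample. Pools were incubated with 200 nmole of a random double-stranded 16-mer DNA library in Tris/NaCl/DTT/glycerol buffer at room temperature for 30 min, then washed, crosslinked with 0.1% formaldehyde, proximity-ligated with BsaI/T4 ligase (1 h, 37 °C), PCR-amplified and sequenced on an Illumina NextSeq500.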

ELK1 = target: T2, ELK1 (Homo sapiens, UniProt P19419 1-428)
T2 sequence: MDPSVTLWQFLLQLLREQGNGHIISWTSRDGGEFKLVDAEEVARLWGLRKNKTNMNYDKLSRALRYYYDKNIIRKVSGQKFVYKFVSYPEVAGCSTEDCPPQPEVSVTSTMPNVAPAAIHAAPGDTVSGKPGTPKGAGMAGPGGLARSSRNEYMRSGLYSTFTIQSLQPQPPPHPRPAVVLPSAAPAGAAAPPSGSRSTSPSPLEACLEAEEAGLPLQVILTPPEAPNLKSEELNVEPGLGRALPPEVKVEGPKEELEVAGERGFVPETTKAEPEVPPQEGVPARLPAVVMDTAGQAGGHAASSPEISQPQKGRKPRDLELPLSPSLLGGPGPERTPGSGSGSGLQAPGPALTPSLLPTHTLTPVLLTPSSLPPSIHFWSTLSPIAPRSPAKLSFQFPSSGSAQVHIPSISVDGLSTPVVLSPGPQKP
How it was run: as §1

GABPA = target: T3, GABPA (Homo sapiens, UniProt Q06546 1-454)
T3 sequence: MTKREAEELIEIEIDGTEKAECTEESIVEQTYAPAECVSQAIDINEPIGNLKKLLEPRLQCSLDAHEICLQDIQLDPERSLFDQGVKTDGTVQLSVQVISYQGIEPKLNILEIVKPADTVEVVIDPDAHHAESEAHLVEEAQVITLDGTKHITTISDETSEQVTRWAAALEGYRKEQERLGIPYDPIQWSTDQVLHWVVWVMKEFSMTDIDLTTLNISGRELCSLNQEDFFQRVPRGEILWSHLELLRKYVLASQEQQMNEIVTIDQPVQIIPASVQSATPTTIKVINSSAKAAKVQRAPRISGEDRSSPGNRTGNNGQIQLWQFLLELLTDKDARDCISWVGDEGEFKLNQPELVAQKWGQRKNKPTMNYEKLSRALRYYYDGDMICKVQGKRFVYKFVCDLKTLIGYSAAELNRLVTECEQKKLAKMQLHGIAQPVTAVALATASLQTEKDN
How it was run: as §1

ERG = target: T4, ERG (Homo sapiens, UniProt P11308 1-479)
T4 sequence: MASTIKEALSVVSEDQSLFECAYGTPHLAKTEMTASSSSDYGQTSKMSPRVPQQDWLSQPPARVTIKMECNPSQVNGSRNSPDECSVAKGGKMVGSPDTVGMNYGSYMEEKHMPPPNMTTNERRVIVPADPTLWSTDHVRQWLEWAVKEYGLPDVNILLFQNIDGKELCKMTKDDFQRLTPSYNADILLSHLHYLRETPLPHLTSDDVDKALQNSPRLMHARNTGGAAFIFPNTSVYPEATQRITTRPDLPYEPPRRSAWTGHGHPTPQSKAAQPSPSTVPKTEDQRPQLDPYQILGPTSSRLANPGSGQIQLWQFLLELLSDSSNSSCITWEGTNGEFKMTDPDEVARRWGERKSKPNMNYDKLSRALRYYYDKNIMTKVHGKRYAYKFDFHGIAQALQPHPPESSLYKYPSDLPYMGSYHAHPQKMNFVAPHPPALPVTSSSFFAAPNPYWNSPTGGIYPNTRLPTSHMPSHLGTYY
How it was run: as §1

ELF1 = ELF1 (Homo sapiens, UniProt P32519 1-619)
How it was run: as §1

EHF = target: T5, EHF (Homo sapiens, UniProt Q9NZC4 1-300)
T5 sequence: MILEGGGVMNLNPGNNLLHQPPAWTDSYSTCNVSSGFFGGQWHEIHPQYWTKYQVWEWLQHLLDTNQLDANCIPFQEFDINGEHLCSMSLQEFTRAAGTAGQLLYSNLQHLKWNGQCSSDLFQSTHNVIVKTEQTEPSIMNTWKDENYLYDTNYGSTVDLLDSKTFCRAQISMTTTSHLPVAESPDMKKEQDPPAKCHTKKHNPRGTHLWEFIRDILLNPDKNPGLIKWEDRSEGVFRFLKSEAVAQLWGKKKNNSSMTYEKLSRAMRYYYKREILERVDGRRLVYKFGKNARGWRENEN
How it was run: as §1

SPI1 = SPI1 (Homo sapiens, UniProt P17947 1-270)
How it was run: as §1

SPIB = SPIB (Homo sapiens, UniProt Q01892 1-262)
How it was run: as §1

ELK3 = target: T6, ELK3 (Homo sapiens, UniProt P41970 1-407)
T6 sequence: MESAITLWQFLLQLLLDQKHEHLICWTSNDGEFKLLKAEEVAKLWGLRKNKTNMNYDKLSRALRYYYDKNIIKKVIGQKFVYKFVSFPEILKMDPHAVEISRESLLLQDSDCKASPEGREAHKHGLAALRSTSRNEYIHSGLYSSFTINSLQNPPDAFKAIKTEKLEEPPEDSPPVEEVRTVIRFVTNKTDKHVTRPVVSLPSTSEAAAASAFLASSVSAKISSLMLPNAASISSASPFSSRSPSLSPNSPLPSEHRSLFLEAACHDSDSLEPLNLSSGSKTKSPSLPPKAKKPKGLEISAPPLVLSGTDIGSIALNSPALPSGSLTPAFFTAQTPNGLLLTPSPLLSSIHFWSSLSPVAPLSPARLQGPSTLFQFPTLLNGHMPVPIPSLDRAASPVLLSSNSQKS
How it was run: as §1

Sequence of ELF1 (P32519 whole entry): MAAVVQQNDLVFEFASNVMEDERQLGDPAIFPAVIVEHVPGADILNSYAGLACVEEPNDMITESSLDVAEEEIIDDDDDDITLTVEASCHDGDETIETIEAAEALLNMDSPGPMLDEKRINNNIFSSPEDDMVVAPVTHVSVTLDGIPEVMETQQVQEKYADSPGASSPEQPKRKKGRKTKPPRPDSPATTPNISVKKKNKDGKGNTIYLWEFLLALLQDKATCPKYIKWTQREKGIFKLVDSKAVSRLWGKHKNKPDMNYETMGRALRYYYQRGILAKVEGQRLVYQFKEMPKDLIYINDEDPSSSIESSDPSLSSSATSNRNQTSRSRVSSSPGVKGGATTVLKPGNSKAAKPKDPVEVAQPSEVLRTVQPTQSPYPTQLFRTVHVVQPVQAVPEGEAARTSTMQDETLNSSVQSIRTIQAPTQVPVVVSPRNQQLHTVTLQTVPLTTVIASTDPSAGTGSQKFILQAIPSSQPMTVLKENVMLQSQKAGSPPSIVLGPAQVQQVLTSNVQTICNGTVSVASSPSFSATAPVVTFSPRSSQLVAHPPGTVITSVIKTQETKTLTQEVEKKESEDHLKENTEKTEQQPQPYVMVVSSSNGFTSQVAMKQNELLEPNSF
Sequence of SPIB (Q01892 whole entry): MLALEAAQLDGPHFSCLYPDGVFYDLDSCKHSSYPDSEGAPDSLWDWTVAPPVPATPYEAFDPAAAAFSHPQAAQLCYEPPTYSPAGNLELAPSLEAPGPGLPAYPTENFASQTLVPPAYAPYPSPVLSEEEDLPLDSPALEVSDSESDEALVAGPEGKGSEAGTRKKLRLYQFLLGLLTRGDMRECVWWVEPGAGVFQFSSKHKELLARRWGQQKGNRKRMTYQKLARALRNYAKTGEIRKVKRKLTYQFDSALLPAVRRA

| Sequence | binding signal (FLI1) | binding signal (ELK1) | binding signal (GABPA) | binding signal (ERG) | binding signal (ELF1) | binding signal (EHF) | binding signal (SPI1) | binding signal (SPIB) | binding signal (ELK3) |
| --- | --- | --- | --- | --- | --- | --- | --- | --- | --- |
| ATTTCT | 1.45 fold enrichment (6-mer frequency, TF over GST control) | 1.51 fold enrichment (6-mer frequency, TF over GST control) | 1.51 fold enrichment (6-mer frequency, TF over GST control) | 1.5 fold enrichment (6-mer frequency, TF over GST control) | 1.48 fold enrichment (6-mer frequency, TF over GST control) | 1.3 fold enrichment (6-mer frequency, TF over GST control) | 1.47 fold enrichment (6-mer frequency, TF over GST control) | 1.43 fold enrichment (6-mer frequency, TF over GST control) | 1.32 fold enrichment (6-mer frequency, TF over GST control) |
| TGAACT | 1.27 fold enrichment (6-mer frequency, TF over GST control) | 1.19 fold enrichment (6-mer frequency, TF over GST control) | 1.33 fold enrichment (6-mer frequency, TF over GST control) | 1.32 fold enrichment (6-mer frequency, TF over GST control) | 1.2 fold enrichment (6-mer frequency, TF over GST control) | 1.34 fold enrichment (6-mer frequency, TF over GST control) | 1.17 fold enrichment (6-mer frequency, TF over GST control) | 1.25 fold enrichment (6-mer frequency, TF over GST control) | 1.19 fold enrichment (6-mer frequency, TF over GST control) |
| AAATGT | 1.24 fold enrichment (6-mer frequency, TF over GST control) | 1.19 fold enrichment (6-mer frequency, TF over GST control) | 1.25 fold enrichment (6-mer frequency, TF over GST control) | 1.31 fold enrichment (6-mer frequency, TF over GST control) | 1.38 fold enrichment (6-mer frequency, TF over GST control) | 1.32 fold enrichment (6-mer frequency, TF over GST control) | 1.26 fold enrichment (6-mer frequency, TF over GST control) | 1.42 fold enrichment (6-mer frequency, TF over GST control) | 1.37 fold enrichment (6-mer frequency, TF over GST control) |
| AATACT | 1.16 fold enrichment (6-mer frequency, TF over GST control) | 1.19 fold enrichment (6-mer frequency, TF over GST control) | 1.23 fold enrichment (6-mer frequency, TF over GST control) | 1.22 fold enrichment (6-mer frequency, TF over GST control) | 1.29 fold enrichment (6-mer frequency, TF over GST control) | 1.24 fold enrichment (6-mer frequency, TF over GST control) | 1.21 fold enrichment (6-mer frequency, TF over GST control) | 1.14 fold enrichment (6-mer frequency, TF over GST control) | 1.23 fold enrichment (6-mer frequency, TF over GST control) |
| TGATGC | 1.49 fold enrichment (6-mer frequency, TF over GST control) | 1.63 fold enrichment (6-mer frequency, TF over GST control) | 1.65 fold enrichment (6-mer frequency, TF over GST control) | 1.4 fold enrichment (6-mer frequency, TF over GST control) | 1.64 fold enrichment (6-mer frequency, TF over GST control) | 1.58 fold enrichment (6-mer frequency, TF over GST control) | 1.42 fold enrichment (6-mer frequency, TF over GST control) | 1.47 fold enrichment (6-mer frequency, TF over GST control) | 1.72 fold enrichment (6-mer frequency, TF over GST control) |
| ATGACG | 1.28 fold enrichment (6-mer frequency, TF over GST control) | 1.44 fold enrichment (6-mer frequency, TF over GST control) | 1.37 fold enrichment (6-mer frequency, TF over GST control) | 1.29 fold enrichment (6-mer frequency, TF over GST control) | 1.34 fold enrichment (6-mer frequency, TF over GST control) | 1.21 fold enrichment (6-mer frequency, TF over GST control) | 1.32 fold enrichment (6-mer frequency, TF over GST control) | 1.43 fold enrichment (6-mer frequency, TF over GST control) | 1.39 fold enrichment (6-mer frequency, TF over GST control) |
| TCCTGT | 1.8 fold enrichment (6-mer frequency, TF over GST control) | 1.72 fold enrichment (6-mer frequency, TF over GST control) | 1.69 fold enrichment (6-mer frequency, TF over GST control) | 1.94 fold enrichment (6-mer frequency, TF over GST control) | 1.71 fold enrichment (6-mer frequency, TF over GST control) | 1.67 fold enrichment (6-mer frequency, TF over GST control) | 1.99 fold enrichment (6-mer frequency, TF over GST control) | 1.88 fold enrichment (6-mer frequency, TF over GST control) | 1.88 fold enrichment (6-mer frequency, TF over GST control) |
